System: Plasmodium falciparum
Experiment: GSK_TCMDC: Inhibition of Plasmodium falciparum 3D7 in whole red blood cells, using parasite LDH activity as an index of growth. Test compounds present at 2uM
Assay type: functional

First: CC(C)n1cc2c(ccc3nc(N)nc(N)c32)n1
Second: CCCc1cc(Cc2cnc(N)nc2N)cc(OC)c1OC
The Inhibition of the first is higher: 92% for the first, 87% for the second.

Compared with `CCN(CC)CCN(Cc1ccc(-c2ccc(C(F)(F)F)cc2)cc1)C(=O)Cn1c(CCc2cccc(F)c2F)nc(=O)c2cc(C)ccc21.O=C(O)C(O)C(O)C(=O)O`, `CC(C)NC(C)(C)CN(Cc1ccc(-c2ccc(C(F)(F)F)cc2)cc1)C(=O)Cn1c(CCc2cccc(F)c2F)nc(=O)c2ccccc21` is lower in Inhibition: 95% for the first, 94% for the second.

Compared with `COc1ccc(-n2c(=O)c3c(n4c(SC(C)C)nnc24)-c2ccccc2CC32CCCCC2)cc1`, `Cc1cc(-c2cccc3c(NC(=O)N4CCc5cc6nccc(N7CCN8CCC[C@H]8C7)c6cc54)cccc23)cc(C)n1.Cl` is higher in Inhibition: 99% for the first, 100% for the second.

Compared with `Cc1nc(-c2ccncc2)sc1C(=O)Nc1ccc(Cl)cc1C(=O)Nc1ccc(Cl)cc1`, `CC(=O)Nc1ccc(C(=O)Nc2ccc(-c3cccc(-c4nc5ccccc5[nH]4)c3)cc2)cn1` is higher in Inhibition: 98% for the first, 99% for the second.

Compared with `CC(c1cccc(Nc2nccc(-c3c(-c4cccc(NC(=O)c5c(F)cccc5F)c4)nn4ccccc34)n2)c1)S(C)(=O)=O` (stereo not given), `Fc1ccc2[nH]c(-c3cccc(-c4cccc(CNCc5cnn(-c6ccccc6)n5)c4)c3)nc2c1.O=C(O)C(F)(F)F` is lower in Inhibition: 98% for the first, 91% for the second.

Compared with `Cl.O=S(=O)(NCCCN1CCOCC1)c1ccc2nccc(Nc3ccc(Oc4ccccc4)cc3)c2c1`, `COc1cc2nc(NCc3ccc(S(N)(=O)=O)cc3)nc(Nc3ccc(Oc4ccccc4)cc3)c2cc1OC` is higher in Inhibition: 95% for the first, 100% for the second.

`Cc1cc(C(=O)Nc2ccc3c(c2)CCN3C2CCN(Cc3ccc(F)cc3Cl)C2)no1` (stereo not given) and `CN1CCN(Cc2cc(NC(=O)c3ccc(-c4ccc(Cl)cc4Cl)cc3)ccc2-c2ccccc2)CC1` are the same in Inhibition: 95% for the first, 95% for the second.

Compared with `O=C(NCc1ccc(Cl)cc1)c1ccc(CN2CCCN(Cc3cccc(O)c3)CC2)cc1.O=C(O)C(F)(F)F`, `CCCc1ccc(NC(=O)c2ccc(CN3CCCN(Cc4ccc(OC)cc4)CC3)cc2)cc1.O=C(O)C(F)(F)F` is lower in Inhibition: 82% for the first, 81% for the second.

`C=CCOC(=O)N1CCC(CNCc2cccc(-c3ccc(-c4nc5cccc(C)c5[nH]4)cc3)c2)C1.O=C(O)C(F)(F)F` (stereo not given) and `O=C(O)C(F)(F)F.O=C1CCCN1CCCNCc1ccc(-c2ccc(-c3nc4cc(F)ccc4[nH]3)cc2)cc1` are the same in Inhibition: 100% for the first, 100% for the second.

Going from `COc1ccc2c(c1)CC(CNC[C@H](O)c1cccc(Cl)c1)CC2` (stereo not given in full) to `COc1ccc2nccc([C@@H](O)CN3CCC(NC(=O)/C=C/c4ccc(Cl)c(C(F)(F)F)c4)CC3)c2c1`, the Inhibition rises from 94% to 100%.

`Cc1cc(=NN=Cc2ccccc2Cl)c2ccccc2[nH]1` and `NCc1cccc(-c2ccc3ccnc(N)c3c2)c1` are the same in Inhibition: 100% for the first, 100% for the second.

Compared with `Cc1cccnc1Nc1nc(-c2ccccn2)cs1`, `COc1cc2nc(NCCCOC(C)C)n3nc(-c4ccccc4)nc3c2cc1OC` is lower in Inhibition: 96% for the first, 94% for the second.

First: COc1cc2ccccc2cc1CNCCCCCCNCc1cc2ccccc2cc1OC.CS(=O)(=O)O
Second: Cc1cccc(CNc2nc(C)cc(N[C@@H](Cc3ccccc3)C(=O)NCCc3ccccc3)n2)c1.O=C(O)C(F)(F)F
The Inhibition of the first is higher: 100% for the first, 99% for the second.

Compared with `Cc1ccc(C2=NNC3(S2)C(=O)Nc2ccc(C)cc23)cc1` (stereo not given), `Cc1c(S(=O)(=O)Nc2ccc3nccc(N4CC(C)NC(C)C4)c3c2)sc2ccc(Cl)cc12.Cl` (stereo not given) is lower in Inhibition: 95% for the first, 92% for the second.

Going from `COc1ccc(NC(=O)N2CCCN(CCCCCNC(=O)/C=C/c3ccc(Cl)cc3)CC2)cc1Cl` to `CS(=O)(=O)Nc1ccc2[nH]cc(C3CCN(CC(O)C4CCN(C(=O)/C=C/c5ccc(Cl)c(Cl)c5)CC4)CC3)c2c1.O=C(O)C(F)(F)F` (stereo not given), the Inhibition rises from 97% to 100%.

Compared with `CN(C)CCOc1cc(NC(=O)Nc2cccc([N+](=O)[O-])c2)ccc1I`, `CN1CCC(NC(=O)c2cccc(Nc3cc(Nc4cccc(Br)c4)ncn3)c2)CC1` is lower in Inhibition: 100% for the first, 94% for the second.

First: COc1ccc2nc(N=C3NC4(c5ccccc5)NC(=Nc5nc6ccc(OC)cc6[nH]5)NC4(c4ccccc4)N3)[nH]c2c1.O=C(O)C(F)(F)F (stereo not given)
Second: O=C(Cc1cccnc1)N(Cc1ccc(-c2ccc(CNCc3cccnc3)cn2)cc1)C1CCN(Cc2ccccc2)CC1.O=C(O)C(F)(F)F
The Inhibition of the first is higher: 100% for the first, 93% for the second.

With `COc1ccc2nccc(N3CCN(CCNCc4ccc5c(n4)NC(=O)CS5)CC3)c2n1.Cl` the Inhibition was 100%.

From ChEMBL document CHEMBL1157539, “Thousands of chemical starting points for antimalarial lead identification” (Nature, 2010)
